# Assay results from the supplement of paper PMC11537057.
# Counter-ions that a name gives are not always drawn. ± gives the standard deviation of the averaged measurements. Whole data set: some 1,700 compounds, median “cell number in HSV-1-infected wells relative to infected DMSO wells (H2B-RFP signal)” near 100, cut for the highest 2% near 140. The entries come from a sample that favours the highest values as a whole.
# Test system: A549 infected with HSV-1
# Experiment: cell number in HSV-1-infected wells relative to infected DMSO wells (H2B-RFP signal); higher = more surviving cells (uninfected or antiviral-protected wells give about 200%; low = toxicity)
# Details: 10 µM; 48 h; MOI: 0.1
# Method: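 Selleck FDA-approved library (L1300) screened in duplicate at 10 µM on A549 H2B-mRuby cells in 384-well plates, infected with HSV-1 strain 17 YFP-ICP4 at MOI 0.1 one hour before drug addition. Imaged after 2 days at 37°C. Cell growth (H2B-RFP) and infection (ICP4-YFP) are expressed as % of DMSO-treated wells. Hits: growth >90% and infection <20% of DMSO.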
row,Structure (SMILES),cell number in HSV-1-infected wells
1,C#Cc1cccc(Nc2ncnc3cc4c(cc23)OCCOCCOCCO4)c1 [Icotinib],113 ± 1.4%
2,CCCCCCCCN=c1ccn(CCCCCCCCCCn2ccc(=NCCCCCCCC)cc2)cc1 [Octenidine Dihydrochloride],14.6 ± 4.9%
3,Nc1nc(O)c2ncn(CCC(CO)CO)c2n1 [Penciclovir],205 ± 4.4%
4,CC(=O)OCC(CCn1cnc2cnc(N)nc21)COC(C)=O [Famciclovir],104 ± 3.7%
5,OC[C@H]1O[C@@H](O[C@@H]2[C@@H](CO)OC(O)(CO)[C@H]2O)[C@H](O)[C@@H](O)[C@H]1O (mixture of isomers) [Lactulose],115 ± 1.3%
6,C(=C\c1ccccc1)/CN1CCN(C(c2ccccc2)c2ccccc2)CC1 [Cinnarizine],117 ± 4.5%
7,CN1CCC(OC(c2ccccc2)c2ccccc2)CC1 [Diphenylpyraline HCl],98.9 ± 17%
8,CN1CCN(C(c2ccccc2)c2ccccc2)CC1 [Cyclizine 2HCl],153 ± 28%
9,C[N+](C)(C)CCO.O=C([O-])C(O)C(O)C(=O)O (centres undefined) [Choline bitartrate],124 ± 12%
10,COc1cc(C2Oc3cc([C@H]4Oc5cc(O)cc(O)c5C(=O)[C@@H]4O)ccc3OC2CO)ccc1O (some centres undefined) [Silibinin],95.4 ± 7%
11,C=C[C@@H]1C[C@]1(NC(=O)[C@@H]1C[C@@H](Oc2ncc(OC)c3ccc(Cl)cc23)CN1C(=O)[C@@H](NC(=O)OC(C)(C)C)C(C)(C)C)C(=O)NS(=O)(=O)C1CC1 [Asunaprevir],94.5 ± 22%
12,CCCCc1nc(C)c(CC(=S)N(C)C)c(=O)n1Cc1ccc(-c2ccccc2-c2nnn[nH]2)cc1 [Fimasartan],88.2 ± 16%
13,Cc1cn(-c2cc(NC(=O)c3ccc(C)c(Nc4nccc(-c5cnccn5)n4)c3)cc(C(F)(F)F)c2)cn1 [Radotinib],64.4 ± 25%
14,N[C@@H](Cc1c[nH]c2ccc(O)cc12)C(=O)O [5-hydroxytryptophan (5-HTP)],121 ± 13%
15,CC1(C)CCC(C)(C)c2cc(NC(=O)c3ccc(C(=O)O)cc3)ccc21 [Tamibarotene],143 ± 7.9%
16,C=C(c1ccc(C(=O)O)cc1)c1cc2c(cc1C)C(C)(C)CCC2(C)C [Bexarotene],85.7 ± 8.3%
17,O=C(O)c1ccc(NC(=O)[C@H](Cc2ccc(O)cc2)NC(=O)c2ccccc2)cc1 [Bentiromide],101 ± 29%
18,CCN(CC)C(=O)N1CCN(C)CC1 [Diethylcarbamazine citrate],89.5 ± 22%
19,NC(=NCCCCCCN=C(N)N=C(N)Nc1ccc(Cl)cc1)N=C(N)Nc1ccc(Cl)cc1 [Chlorhexidine?2HCl],9.11 ± 0.6%
20,O=c1[nH]c(=O)n([C@H]2C[C@H](O)[C@@H](CO)O2)cc1I [Idoxuridine],175.6 ± 1.1%
21,Nc1ncn([C@@H]2O[C@H](CO)[C@@H](O)[C@H]2O)c(=O)n1 [Azacitidine],98.3 ± 4.2%
22,Cc1cn([C@@H]2C[C@@H](O)[C@H](CO)O2)c(=O)[nH]c1=O [Telbivudine],102 ± 8.7%

row,Structure (SMILES),cell number in HSV-1-infected wells
1,O=c1[nH]c(=O)n([C@H]2C[C@H](O)[C@@H](CO)O2)cc1F [Floxuridine],53.3 ± 3.6%
2,Nc1ncn([C@H]2C[C@H](O)[C@@H](CO)O2)c(=O)n1 [Decitabine],166 ± 12%
3,Nc1nc(Cl)nc2c1ncn2[C@H]1C[C@H](O)[C@@H](CO)O1 [Cladribine],42.1 ± 4.5%
4,CC[C@H](C)C(=O)O[C@H]1C[C@H](O)C=C2C=C[C@H](C)[C@H](CC[C@@H](O)C[C@@H](O)CC(=O)O)[C@H]21 [Pravastatin sodium],95.3 ± 16%
5,NC(=O)c1cn(Cc2c(F)cccc2F)nn1 [Rufinamide],120 ± 12%
6,C[C@H]1CNCCCN1S(=O)(=O)c1cccc2cncc(F)c12 [Ripasudil (K-115) hydrochloride dihydrate],114 ± 7%
7,N#Cc1cc(-c2n[nH]c(-c3ccncc3)n2)ccn1 [Topiroxostat],111 ± 12%
8,Cc1ncc([N+](=O)[O-])n1CC(C)O (centres undefined) [Secnidazole],99.4 ± 14%
9,NS(=O)(=O)c1cc2c(cc1Cl)N=CNS2(=O)=O [Chlorothiazide],114 ± 25%
10,C1N2CN3CN1CN(C2)C3 [Methenamine],124 ± 25%
11,COc1ccc2cc(CCC(C)=O)ccc2c1 [Nabumetone],97.7 ± 6.2%
12,OCCN1CCN(CCCN2c3ccccc3Sc3ccc(Cl)cc32)CC1 [Perphenazine],86.76 ± 0.7%
13,CN1CCN(CCCN2c3ccccc3Sc3ccc(C(F)(F)F)cc32)CC1 [Trifluoperazine 2HCl],57.5 ± 10%
14,CN1CCN(CCCN2c3ccccc3Sc3ccc(Cl)cc32)CC1 [Prochlorperazine Dimaleate],163 ± 4.8%
15,CN1CCN(CCCN2c3ccccc3Sc3ccc(Cl)cc32)CC1 [Prochlorperazine dimaleate salt],124 ± 49%
16,CC(C)C(=O)OCC(=O)[C@@]12O[C@H](C3CCCCC3)O[C@@H]1C[C@H]1[C@@H]3CCC4=CC(=O)C=C[C@]4(C)[C@H]3[C@@H](O)C[C@@]12C [Ciclesonide],120 ± 13%
17,Cc1onc(-c2c(F)cccc2Cl)c1C(=O)N[C@@H]1C(=O)N2[C@@H]1SC(C)(C)[C@@H]2C(=O)O [Flucloxacillin sodium],111 ± 11%
18,Cc1onc(-c2ccccc2Cl)c1C(=O)N[C@@H]1C(=O)N2[C@@H]1SC(C)(C)[C@@H]2C(=O)O [Cloxacillin Sodium],114 ± 15%
19,Cc1onc(-c2c(Cl)cccc2Cl)c1C(=O)N[C@@H]1C(=O)N2[C@@H]1SC(C)(C)[C@@H]2C(=O)O [Dicloxacillin Sodium],146 ± 32%
20,C[C@]12CC[C@@H]3c4ccc(O)cc4C[C@@H](CCCCCCCCC[S+]([O-])CCCC(F)(F)C(F)(F)F)[C@H]3[C@@H]1CC[C@@H]2O (some centres undefined) [Fulvestrant],74.6 ± 24%
21,C[C@@H](O)[C@H]1C(=O)N2C(C(=O)O)=C(S[C@@H]3CN[C@H](CNS(N)(=O)=O)C3)[C@H](C)[C@H]12 [Doripenem Hydrate],98.3 ± 14%
22,C[C@@H](O)[C@H]1C(=O)N2C(C(=O)O)=C(S[C@@H]3CN[C@H](CNS(N)(=O)=O)C3)[C@H](C)[C@H]12 [Doripenem],124 ± 13%
